# Assay outcomes: PubChem, National Center for Advancing Translational Sciences (NCATS)
# APE1 inh: APE1 (human) endonuclease inhibition. recombinant APE1, TAMRA/BHQ-2 abasic DNA cleavage fluorescence. Potency, µM (doses to about 65.8 µM), for the others: top-dose activity change, negative = inhibition, actives largely listed as inhibitors. 0.35% of 350,000 active. AID 2517;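 also: plate controls were vehicle for no effect and reference inhibitor for full effect; nearly all actives have a fitted effect of over 55% in size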
#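 Incision of a quenched TAMRA/BHQ-2 THF abasic-site duplex (50 nM) by 0.75 nM APE1, after 15 min compound preincubation, measured as fluorescence increase over three 60 s reads. Values normalized to buffer, DMSO and NSC13755 control wells.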
# L3MBTL1 block: L3MBTL1 (human) inhibition | Q9Y468 | AlphaScreen L3MBTL1–H3K9me1 peptide binding | Potency, µM (doses to about 57.1 µM), inactives show at the top dose activity, negative = inhibition, actives largely listed as inhibitors | 0.66% of 230,000 active; also: nearly all actives have a fitted effect of over 60% in size
#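 Displacement of a biotinylated histone H3(1-15) peptide monomethylated at Lys9 (75 nM) from L3MBTL1 (50 nM) was measured by AlphaScreen after a 30 min room-temperature compound incubation; cefsulodin titration served as intraplate control.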
# JMJD2E inh: JMJD2E (human) inhibition | B2RXH2 | JMJD2E catalytic domain, FDH-coupled NADH fluorescence (FDH is formaldehyde dehydrogenase) | Potency, µM (highest dose often 57.1 µM), inactives show at the highest dose activity change, negative = inhibition, most hits filed as inhibitors | 1.6% of 230,000 active | AID 2147; active = well fitted inhibition curve with a large enough effect, not every such curve was filed as active; inconclusive = small, poorly fitted or top-dose-only effect, or another doubt; inactive = no such curve, though single readings can be large or run the other way;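 also: 0% = wells with enzyme and -100% = buffer wells without enzyme; nearly all actives have a fitted effect of over 50% in size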
# RECQ1 inh-1: blocks DNA unwinding by human RECQ1. P46063. 0.54% of 240,000 active. Potency, µM (top dose mostly 57.3 µM), for inactives: top-dose activity, negative = inhibition, usual class: inhibitors. RECQ1 DNA unwinding, red fluorescence kinetic read. AID 2549;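 also: plate controls were vehicle for no effect and no enzyme for full effect; nearly all actives have a fitted effect of over 30% in size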
#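 RECQ1T1 50 nM; forked duplex (20 bp + 30-nt ss tails) 200 nM, ATP 2 mM final; pH 8.0, 2 mM MgCl2, 2.5 ug/ml poly(dI-dC); 15 min compound preincubation; discontinuous kinetic read over 2 h at RT.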
# TDP1 inh: TDP1 (human) enzyme inhibition; Q9NUW8; recombinant TDP1, AlphaScreen DNA substrate cleavage; Potency, µM (doses to about 130 µM), inactives show top-dose activity change, negative = inhibition, usual class: inhibitors; 0.28% of 350,000 active; AID 485290; also: nearly all actives have a fitted effect of over 40% in size
# Target sequence (Q9NUW8 whole entry, looked up): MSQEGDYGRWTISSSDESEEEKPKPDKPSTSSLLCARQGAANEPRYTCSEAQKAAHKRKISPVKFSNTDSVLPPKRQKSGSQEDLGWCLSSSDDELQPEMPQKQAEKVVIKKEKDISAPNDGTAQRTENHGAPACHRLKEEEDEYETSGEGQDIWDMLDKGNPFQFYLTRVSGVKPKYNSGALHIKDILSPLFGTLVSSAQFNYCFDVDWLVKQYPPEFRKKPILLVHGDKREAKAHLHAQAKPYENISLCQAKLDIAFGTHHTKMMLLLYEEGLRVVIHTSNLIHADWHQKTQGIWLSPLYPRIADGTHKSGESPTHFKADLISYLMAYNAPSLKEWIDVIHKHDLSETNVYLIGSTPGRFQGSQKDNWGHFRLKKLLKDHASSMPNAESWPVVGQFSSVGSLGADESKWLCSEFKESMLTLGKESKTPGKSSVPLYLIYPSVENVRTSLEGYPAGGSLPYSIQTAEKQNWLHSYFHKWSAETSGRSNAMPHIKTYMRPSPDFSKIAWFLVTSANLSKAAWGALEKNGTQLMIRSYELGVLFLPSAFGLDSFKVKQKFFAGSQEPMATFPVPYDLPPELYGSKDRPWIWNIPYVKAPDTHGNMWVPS
#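 Steps: enzyme plus compound, 15 min RT; add biotin/phosphotyrosine-FITC oligonucleotide (15 nM final), react 5 min; add donor/acceptor beads (10 ug/ml final), 10 min; read AlphaScreen. Tdp1 at 1 nM final.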
# BLM helicase inh: Bloom syndrome helicase (human) inhibition. P54132. recombinant BLM DNA unwinding, fluorescence dequenching. Potency, µM (titrated, usually from 56.1 µM), for the others: top-dose activity change, negative = inhibition, actives largely listed as inhibitors. 0.2% of 350,000 active;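 also: plate controls were vehicle for no effect and no enzyme for full effect; nearly all actives have a fitted effect of over 35% in size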
# RECQ1 inh conf: confirmation of human RECQ1 helicase inhibitors; shares compounds with RECQ1 inh-1; RECQ1 helicase DNA unwinding, fluorescence; Potency, µM (top dose mostly 229 µM), inactives show at the top dose activity change, negative = inhibition, hits mostly inhibitors; 28% of 610 active; AID 2708; also: nearly all actives have a fitted effect of over 45% in size
# RECQ1 ADP FP: counter-screen for RECQ1 inhibitors: ADP displacement | shares compounds with RECQ1 inh-1 | ADP fluorescence polarization displacement counterscreen | Potency, µM (highest dose often 228 µM), for inactives: at the highest dose activity change, negative = inhibition, hits mostly inhibitors | 27% of 530 active; also: nearly all actives have a fitted effect of over 45% in size
# RECQ1 inh-2: blocks human RECQ1 DNA unwinding; Potency, µM (series often up to 119 µM), for inactives: at the top dose activity, negative = inhibition, hits mostly inhibitors; AID 504841; recombinant RECQ1 DNA unwinding, red fluorescence; 15% of 1,100 active; shares compounds with RECQ1 inh-1; also: nearly all actives have a fitted effect of over 50% in size
# Numbers without * were called inactive; i = inactive; ? = inconclusive; . = no result shown; ! = not confirmed by another sample; [ ] = dose if it differs, or a comment. Many of the other results were omitted from the sample, so hits are more common in it than they were. Unless noted, calls follow the shape of the dose curve; as a rule, active = well fitted curve in the direction sought with a large enough effect; inconclusive = small, poorly fitted or top-dose-only effect, or another doubt; inactive = no such curve, though single readings can be large; an effect the other way counts as inactive or inconclusive. Unless noted, % is scaled to controls: 0 for no effect and ±100 for the full control effect; potency is read from the fitted curve at half-maximal effect.
SMILES,APE1 inh,L3MBTL1 block,JMJD2E inh,RECQ1 inh-1,TDP1 inh,BLM helicase inh,RECQ1 inh conf,RECQ1 inh-2,others
COc1ccc(/C=N/NC(=O)c2ccc(C)cc2)cc1CN1CCN(c2ccc(F)cc2)CC1,-4.0%,4.2%,1.4%,-6.9%,2.9%,-1.9%,.,.,
NCCNCCNCCN,20.0%,?,99.2%,-12.3%,11.0%,-11.2%,.,.,
O=c1c(-c2ccccc2)nc2cnc(N3CCNCC3)nc2n1Cc1ccc(F)cc1,2.2%,.,.,-1.1%,.,-7.9%,.,.,
C=CCn1c(SCC(=O)NCc2ccccc2)nnc1-c1ccccc1O,-4.6%,0.6%,-2.5%,-1.8%,4.3%,-5.6%,-3.5%,.,RECQ1 ADP FP=3.8%
O=C(CSc1nnc(-c2ccco2)c(-c2ccco2)n1)Nc1ccccc1,14.1µM*,3.98µM*,15.8µM*,10µM*,.,14.1µM*,.,-25.7%,
CC(=O)Nc1cc(O)c2nonc2c1O,.,.,.,.,0.3%,.,.,.,
COc1ccc(-c2cc3nc(-c4ccccc4)cc(N4CCC(O)CC4)n3n2)cc1,?,29.6%,?,i,0.0%,-13.7%,.,.,
COc1cc(OC)c(OC)cc1/C=N/NC(=O)c1cc(-c2cccn2C)n[nH]1,-8.1%,-24.9%,?,i,7.8%,-8.8%,.,.,
c1csc(Cc2nn3c(-c4ccncc4)nnc3s2)c1,?,?,7.3%,10µM*,.,-27.4%,.,-23.1%,RECQ1 ADP FP=0.2%[91.9 µM]
CN(C)S(=O)(=O)c1cccc(NC(=S)N/N=C/c2cccc(O)c2)c1,-1.5%,6.1%,4.2%,i,2.4%,-3.3%,.,.,
OC1OC[C@@H](O)[C@@H](O)[C@@H]1O (some centres undefined),10.0%,.,.,-18.8%,14.1%,-1.3%,.,.,
Cc1cc2c(s1)c1cnn(Cc3ccccc3Cl)c(=O)c1n2C,.,.,.,.,0.5%,.,.,.,
CC(=O)c1sc2nc(-c3ccco3)ccc2c1N,3.16µM*,-21.8%,?,3.55µM*,.,?,.,-21.3%,
CC[C@H](C)[C@H](NC(=O)[C@H](CCC(=O)O)NC(=O)[C@H](CO)NC(=O)[C@@H](NC(=O)[C@H](C)N)C(C)C)C(=O)N[C@@H](CCC(N)=O)C(=O)N[C@@H](CC(C)C)C(=O)N[C@@H](CCSC)C(=O)N[C@@H](Cc1cnc[nH]1)C(=O)N[C@@H](CC(N)=O)C(=O)N[C@@H](CC(C)C)C(=O)NCC(=O)N[C@@H](CCCCN)C(=O)N[C@@H](Cc1cnc[nH]1)C(=O)N[C@@H](CC(C)C)C(=O)N[C@@H](C)C(=O)N[C@@H](CO)C(=O)N[C@H](C(=O)N[C@@H](CCC(=O)O)C(=O)N[C@@H](CCCNC(=N)N)C(=O)N[C@@H](CCSC)C(=O)N[C@@H](CCC(N)=O)C(=O)N[C@@H](Cc1c[nH]c2ccccc12)C(=O)N[C@@H](CC(C)C)C(=O)N[C@@H](CCCNC(=N)N)C(=O)N[C@@H](CCCCN)C(=O)N[C@@H](CCCCN)C(=O)N[C@@H](CC(C)C)C(=O)N[C@@H](CCC(N)=O)C(=O)N[C@@H](CC(=O)O)C(=O)N[C@H](C(=O)N[C@@H](Cc1cnc[nH]1)C(=O)N[C@@H](CC(N)=O)C(=O)N[C@@H](Cc1ccccc1)C(=O)O)C(C)C)C(C)C,1.6%,.,.,-13.1%,11.5%,-11.4%,.,.,
O=C(CCCN1C(=O)/C(=C\c2cccs2)SC1=S)NNC(=O)c1cccnc1,-4.9%,-25.7%,0.9%,2.82µM*,1.6%,-0.2%,?,.,RECQ1 ADP FP=3.4%[91.9 µM]
O=C1C(Cl)=C(N2CCCCC2)C(=O)C(Cl)=C1c1cnc(N2CCCCC2)s1,20µM*,17.8µM*,14.1µM*,15.8µM*,-5.6%[56.1 µM],14.1µM*,50.1µM*,.,RECQ1 ADP FP=44.7µM*
CC(C)(C)C(=O)OCCNc1nc(-c2ccccc2)nc2ccccc12,10.5%,10.3%,-5.4%,7.94µM*,0.0%,-7.2%,2.0%[114 µM],-16.9%,
CC1(C)N=C(c2ccc(Cl)cc2)C(=O)N1,-0.7%,-0.6%,3.5%,35.5µM*,0.0%,0.8%,.,?,
O=[N+]([O-])c1ccc(Sc2cccc3cccnc23)cc1,0.6%,.,2.7%,0.2%,6.6%,-4.1%,.,.,
CCOC(=O)Cc1cc(=O)n(-c2nc3ccccc3s2)[nH]1,?,28.2µM*,?,?,11.3%,-17.1%,.,-21.7%,
CCN1CCN(c2cc(C)c3cc(NC(=O)c4ccc(OC)c(OC)c4)ccc3n2)CC1,-1.0%,.,?,22.4µM*,2.9%,-6.6%,.,?,
CCCCC/C=C\C=C\[C@@H](O)CCCCCCCC(=O)O,19.7%,.,3.0%,-1.8%,6.2%,3.6%,.,.,
O=C(CSc1nc2c([nH]c3ccccc32)c(=O)n1-c1ccc(F)cc1)NCc1ccc(F)cc1,.,.,.,.,6.6%,1.2%,.,.,
Cc1c(CCOC(=O)c2ccc(N3CCOCC3)c([N+](=O)[O-])c2)sc[n+]1CC#N,11.8%,.,3.4%,?,1.9%,-0.9%,.,?,
COC1=C(Nc2ccc(O)cc2)C(=O)c2ccccc2C1=O,?,?,10µM*,?,6.8%,-10.1%,.,-9.6%,
SMILES,APE1 inh,L3MBTL1 block,JMJD2E inh,RECQ1 inh-1,TDP1 inh,BLM helicase inh,RECQ1 inh conf,RECQ1 inh-2,others
O=C(COC(=O)c1cc(-c2ccco2)nc2ccccc12)NCc1ccc2c(c1)OCO2,-2.0%,?,?,-6.5%,2.4%,0.2%,.,.,
O=C(N/N=C/c1ccccc1C(=O)O)c1ccc(COc2cccc3cccnc23)cc1,-1.6%,-1.5%,-5.5%,-9.7%,0.0%,-6.0%,-10.8%,.,RECQ1 ADP FP=-7.7%
CCC1CCCCN1C(=O)c1ccc2c(c1)N(Cc1cccc(Cl)c1)C(=O)c1ccccc1S2(=O)=O (centres undefined),.,.,.,.,3.8%,-3.9%,.,.,
Cc1cc(/C=C2\SC(=S)NC2=O)c(C)n1C,-4.2%,-8.0%,1.9%,0.316µM*,-2.0%,-18.0%,44.7µM*,.,RECQ1 ADP FP=10µM*
C(/Oc1ccccc1)=C1\Nn2c(nnc2-c2cc(-c3ccccc3)n[nH]2)S1,.,.,.,.,-1.7%,.,.,.,
Nc1ccc(N2CCOCC2)c2nonc12,?,?,23.8%,?,3.0%,31.6µM*,.,0.3%,
C[C@@H]1CC2[C@@H]3C[C@H](F)C4=CC(=O)C(Cl)=C[C@]4(C)[C@@]3(F)[C@H](O)C[C@]2(C)[C@@]1(O)C(=O)CO (some centres undefined),.,.,.,.,5.7%,-0.3%,.,.,
CCOC(=O)c1sc(-c2ccc(Br)cc2)cc1N,24.8%,32.7%,?,31.6µM*,-3.0%,-14.0%,.,-18.0%,
O=C(CCS(=O)(=O)c1ccc(Br)cc1)NCc1cccs1,?,.,7.9%,?,22.4µM*,1.5%,.,?,
CCOC(=O)c1ccccc1NC(=O)Cn1c(=O)n(Cc2nc(-c3ccccc3)no2)c(=O)c2ccccc21,.,.,.,.,2.8%,-2.9%,.,.,
c1ccc2c(c1)CCN(C1=Nc3cccc4cccc1c34)C2,?,?,?,12.6µM*,9.5%,4.1%,10.6%[114 µM],-5.9%,
